# Reference: PubChem BioAssay (NCATS)
# Unmarked numbers belong to inactive results. Inconclusive results are not listed. Where a call stands in place of a potency, no number is given. Active and inactive are the calls of the source. Calls come from the whole dose curve; as a rule, active = well fitted curve in the direction sought with a large enough effect; inconclusive = small, poorly fitted or top-dose-only effect, or another doubt; inactive = no such curve, though single readings can be large; an effect the other way counts as inactive or inconclusive.
# Tests used:
# [1] = target: Glutathione peroxidase 1 (Homo sapiens) (UniProt P07203); assay: Primary qHTS Assay for Inhibitors of Recombinant Selenoprotein Glutathione Peroxidase 1 (GPX1) (AID 1845191); note: nearly all actives have a fitted effect of over 65% in size
# Summary of the method: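 GPX1 10 nM, GR 100 nM, GSH 1 mM, NADPH 0.5 mM, CHP 0.5 mM (final). 30-min cpd preincubation, RT. Ex340/Em450 read t=0, t=15 min.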
# [2] = target: Phospholipid hydroperoxide glutathione peroxidase GPX4 (Homo sapiens) (UniProt P36969); assay: Primary qHTS Assay for Inhibitors of Recombinant Selenoprotein Glutathione Peroxidase 4 (GPX4) (AID 1845192); note: nearly all actives have a fitted effect of over 65% in size; for activity change, negative = inhibition: series mostly up to about 50 µM
# Summary of the method: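 qHTS, GR-coupled: GPX4 200 nM + cpd 30 min RT → GSH 1 mM, NADPH 0.5 mM, GR 100 nM → CHP 0.5 mM start; fluor 340/450 at t0 and t15 min; no-enzyme wells as control.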
# [3] = target: Luciferin 4-monooxygenase (Photinus pyralis) (UniProt P08659); assay: Primary firefly luciferase (FLuc) qHTS assay for identification of artifact compounds. (AID 1845220); note: nearly all actives have a fitted effect of over 60% in size; for activity change, negative = inhibition: series mostly up to about 54 µM
# Summary of the method: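 In this counter-screen for luciferase artifacts, test compounds met substrate (10 uM each luciferin and ATP) before 10 nM enzyme started the reaction. Light output was measured 5 min later.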
# [4] = Primary fluorescence-based thiol-reactive (MSTI) qHTS assay for identification of artifact compounds. (AID 1845221); note: nearly all actives have a fitted effect of over 65% in size; note: potency is the fitted concentration of half-maximal effect;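 for activity change, negative = thiol reactive: series mostly up to about 54 µM; thiol-reactive compounds lower the probe fluorescence signal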
# Summary of the method: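 One-hour, room-temperature, dark incubation of compound with 4 uM MSTI in PBS (pH 7.4, 2% DMSO) precedes a fluorescence read at 525 nm excitation, 598 nm emission; Hill-equation fitting yields concentration-response values.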
# [5] = system: Nanoluciferase (engineered Oplophorus gracilirostris luciferase); assay: Primary Nanoluciferase (NLuc) qHTS assay for identification of artifact compounds. (AID 1845222);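 note: NLuc secreted into diluted conditioned medium of S16 cells; series mostly up to about 54 µM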
# Summary of the method: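 Using secreted nanoluciferase in S16 culture medium (0.22 um filtered, 1:55 dilution), compounds were preincubated 15 min at RT. Signal was generated with Nano-Glo reagent (1:100) over 5 min.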
# [6] = Primary redox qHTS assay for identification of artifact compounds. (AID 1845223)
# Summary of the method: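 Redox-cycling detection via DTT (250 uM final) oxidation coupled to Amplex Red (25 uM)/HRP (250 mU/mL) in HBSS. 15 min preincubation plus 30 min after DTT, room temperature. Ex/Em 525/598 nm; 4-parameter Hill fit against DMSO and 10 uM DA3003.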
# Glutathione peroxidase 1 (Homo sapiens), sequence (P07203 whole entry, looked up): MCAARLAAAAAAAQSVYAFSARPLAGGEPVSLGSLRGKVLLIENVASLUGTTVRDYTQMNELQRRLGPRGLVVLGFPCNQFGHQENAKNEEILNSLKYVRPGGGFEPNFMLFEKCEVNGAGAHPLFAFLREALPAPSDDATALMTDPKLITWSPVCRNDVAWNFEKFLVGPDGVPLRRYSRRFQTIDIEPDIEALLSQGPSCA
# Phospholipid hydroperoxide glutathione peroxidase GPX4 (Homo sapiens), sequence (P36969 whole entry, looked up): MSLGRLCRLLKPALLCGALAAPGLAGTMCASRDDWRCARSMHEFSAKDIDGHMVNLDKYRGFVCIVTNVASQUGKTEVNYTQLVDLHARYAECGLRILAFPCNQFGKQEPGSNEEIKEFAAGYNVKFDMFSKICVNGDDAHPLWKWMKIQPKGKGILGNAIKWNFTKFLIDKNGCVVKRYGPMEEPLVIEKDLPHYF
Structure (SMILES),Potency [1],Potency [2],Potency [3],Potency [4],Potency [5],Potency [6],"activity change, negative = inhibition [3]","activity change, negative = thiol reactive [4]","activity, negative = inhibition [5]",redox activity (% of DA3003) [6]
O=c1[nH]ccc2cc(OC3CCNCC3)ccc12,inactive,inactive,inactive,inactive,inactive,inactive,–,–,–,–
CC[C@H]1OC(=O)[C@](C)(F)C(=O)[C@H](C)[C@@H](O[C@@H]2O[C@H](C)C[C@H](N(C)C)[C@H]2O)[C@](C)(OC)C[C@@H](C)C(=O)[C@@H](C)[C@H]2N(CCCCn3cc(-c4cccc(N)c4)nn3)C(=O)O[C@]12C,inactive,inactive,inactive,inactive,inactive,inactive,–,–,–,–
C=C(C)C1Cc2cc(C(=O)OC3OC(CO)C(O)C(O)C3O)ccc2O1 (stereo not given),inactive,inactive,inactive,9.27 µM (active),inactive,inactive,–,–,–,–
C=CC[C@]12C[C@@H](OC)C(=O)C(OC)=C1O[C@@H](c1cc(OC)c3c(c1)OCO3)[C@@H]2C,inactive,inactive,inactive,inactive,inactive,inactive,–,–,–,–
CC(=O)O[C@@H]1C[C@H](O)[C@@]23CO[C@H](O)[C@]1(C)C2C[C@@H](O)[C@]1(C)C3C(=O)[C@H](OC(C)=O)[C@@]2(C)[C@H](c3ccoc3)C[C@H]3O[C@]321 (stereo not given in full),inactive,inactive,inactive,inactive,inactive,inactive,–,–,–,–
O=C(O)/C=C/c1ccc(O)c(O[C@@H]2O[C@H](CO)[C@@H](O)[C@H](O)[C@H]2O)c1,inactive,inactive,inactive,4.65 µM (active),inactive,inactive,–,–,–,–
C[C@@H]1O[C@@H](O[C@@H]2[C@@H](O)[C@@H](O[C@]3(CO)O[C@H](CO)[C@@H](O)[C@@H]3OC(=O)/C=C/c3ccc(O)cc3)O[C@H](CO)[C@H]2OC(=O)/C=C/c2ccc(O)cc2)[C@H](O)[C@H](O)[C@H]1O[C@@H]1O[C@@H](C)[C@H](O[C@@H]2OC[C@](O)(CO)[C@H]2O)[C@@H](O)[C@H]1O,inactive,inactive,–,–,–,–,-0.433% [at 11.6 µM],79.7% [at 11.5 µM],0% [at 11.6 µM],17.5% [at 11.5 µM]
CC(=O)/C=C/[C@H]1[C@](C)(O)[C@@H](O)[C@H](OC(C)=O)C2C(C)(C)CCC[C@@]21C (stereo not given in full),inactive,inactive,inactive,inactive,inactive,inactive,–,–,–,–
COC(=O)C[C@H]1C(C)(C)[C@H](OC(=O)C(C)C)[C@@]2(O)C(=O)[C@]1(C)C1CC[C@]3(C)C(CC(=O)O[C@H]3c3ccoc3)[C@]13O[C@@H]32 (stereo not given in full),inactive,inactive,inactive,inactive,inactive,inactive,–,–,–,–
CC1(C)CCC[C@@]2(C)C1[C@H](OC(=O)/C=C/C=C/C(=O)O)C=C1COC(=O)[C@@]12O (stereo not given in full),inactive,inactive,inactive,inactive,inactive,inactive,–,–,–,–
CC(C)=CCCC1(C)C=Cc2c(c(C)cc3c2[nH]c2ccccc23)O1 (stereo not given),inactive,inactive,inactive,2.93 µM (active),inactive,inactive,–,–,–,–
COc1cc2ncnc(Nc3cccc(O)c3)c2cc1OC,inactive,inactive,inactive,inactive,inactive,inactive,–,–,–,–
CC1(O)CCCC2(C)C1CCC13CC(CO)C(CCC12)C3 (stereo not given),inactive,inactive,inactive,inactive,inactive,inactive,–,–,–,–
O=C(O)CC1CCC(c2ccc(-c3ccc4nc(C(=O)NCc5ccc(OC(F)(F)F)cc5)cn4c3)cc2)CC1 (stereo not given),inactive,inactive,inactive,inactive,inactive,inactive,–,–,–,–
CNC12CC3C[C@@](C)(C1)C[C@](C)(C3)C2,inactive,inactive,inactive,inactive,inactive,inactive,–,–,–,–
CSc1ccc(C(=O)N[C@@H]2CCCC[C@@H]2NC(=O)CNC(=O)c2cc(C(F)(F)F)ccc2NC(=O)NC(C)C)cc1,inactive,inactive,inactive,inactive,inactive,inactive,–,–,–,–
C[C@@H]1C[C@@H](O)[C@@]23CO[C@@H](O)[C@@H]2CCC[C@@H]3[C@@]12C[C@@H](c1ccoc1)OC2=O,inactive,inactive,inactive,inactive,inactive,inactive,–,–,–,–
O=C(Nc1ccccc1-c1cn2c(CN3CCNCC3)csc2n1)c1ccc2ccccc2n1,inactive,inactive,inactive,inactive,inactive,inactive,–,–,–,–
C=C(C)[C@@H]1CC[C@]2(C)CC[C@]3(C)[C@H](CC[C@@H]4[C@@]5(C)CC[C@@H](O)C(C)(C)[C@@H]5CC[C@]43C)[C@@H]12,inactive,inactive,inactive,inactive,inactive,inactive,–,–,–,–
CC(=O)c1cc(C(=O)N[C@@H](C)Cn2ccc(-c3ccc(C#N)c(Cl)c3)n2)[nH]n1,inactive,inactive,inactive,inactive,inactive,inactive,–,–,–,–
